About 420 (0.61%) of roughly 69,000 compounds showed an effect of 50% or more. The sample holds strong results, similar compounds and a random draw of the others, so the mix is not that of the screen.
These compounds were tested against T1, Histidine--tRNA ligase (Leishmania infantum) (UniProt A4I591) (assay: Leishmania infantum Histidine tRNA synthetase (LdHisRS)). Settings: 30 µM.
T1 sequence (whole entry): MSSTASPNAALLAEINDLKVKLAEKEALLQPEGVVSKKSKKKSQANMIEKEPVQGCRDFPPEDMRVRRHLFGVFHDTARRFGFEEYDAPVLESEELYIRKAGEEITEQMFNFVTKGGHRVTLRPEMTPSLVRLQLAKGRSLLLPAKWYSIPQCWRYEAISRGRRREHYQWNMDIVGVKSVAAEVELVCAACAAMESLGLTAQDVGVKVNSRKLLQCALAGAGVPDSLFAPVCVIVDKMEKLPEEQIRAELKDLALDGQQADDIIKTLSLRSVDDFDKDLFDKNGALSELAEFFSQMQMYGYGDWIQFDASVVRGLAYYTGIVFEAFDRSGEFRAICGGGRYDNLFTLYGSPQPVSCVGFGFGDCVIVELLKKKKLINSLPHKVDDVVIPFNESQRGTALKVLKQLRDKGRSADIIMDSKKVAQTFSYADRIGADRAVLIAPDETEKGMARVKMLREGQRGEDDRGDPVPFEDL
Assay type: functional
Parameters: scale not given: in the data most compounds retested in dose-response had high values

Row | SMILES | Percent Effect [%]
1 | Nc1cccnc1N1CCCCCC1 | 58.3
2 | COc1ccc(-n2c(CO)nc3ccccc32)cc1CO | 34.3
3 | O=C(CC1CC1)N[C@@H]1CN(Cc2ccco2)C[C@@H]2CCCO[C@@H]21 | 17.1
4 | FC1(F)CCN(Cc2ccncc2)CC12CCN(c1cccnc1)C2 (stereo unspecified) | 19.1
5 | Cc1cncc(C(=O)N2C[C@@H]3CN(S(C)(=O)=O)CCO[C@@H]3C2)c1 | 15.1
6 | Cc1nccn1-c1cccc(C2CCCN(C(=O)c3cc[nH]n3)C2)n1 (stereo unspecified) | 17.1
7 | O=C1N(Cc2cccnc2)C[C@H]2CN(S(=O)(=O)c3ccccc3)CCN12 | 13.5
8 | CC1=C(C#N)C(=O)N(C)C(=O)/C1=C\C1=Cc2ccccc2OC1 | 92.1
9 | CCCn1nc2c(cc1=O)CN(Cc1ccccn1)CC2 | 75.8
10 | COc1ccc(-c2nc(CN3CCc4c(ncn4C)C3)cs2)cc1 | 57.5
11 | O=C(Nc1cnccn1)[C@H]1COC[C@H]2CN(c3ncc(F)cn3)C[C@H]21 | 18.8
12 | CCCS(=O)(=O)N1C[C@@H](c2nc(C)no2)C[C@H]2OCC[C@H]21 | 11.7
13 | CC(C)n1nc2c(cc1=O)CN(Cc1nc(-c3ccco3)no1)CC2 | 2.67
14 | Cn1nc2c(cc1=O)CN(Cc1coc(-c3ccccc3)n1)CC2 | 44.7
15 | Cn1cc(C(=O)N2CC[C@@H]3[C@@H]2CCN3c2ccccn2)cn1 | 16
16 | COc1ccc(Oc2cc(CN)ccn2)cc1 | 32.5
17 | CS(=O)(=O)NC[C@]12COC[C@H]1CN(C(=O)c1cnccn1)C2 | -2.65
18 | CCCn1nc2c(cc1=O)CN(C(C)C(=O)Nc1nccs1)CC2 (stereo unspecified) | 17.9
19 | CNc1nc2c(s1)C(c1c(F)cccc1Cl)CC(=O)N2 (stereo unspecified) | 120
20 | CN1CCN(C(=O)[C@H]2CC[C@@H]3[C@@H](CCN3Cc3nccs3)O2)CC1 | -10.1
21 | Cc1ccnc(C(=O)N2C[C@@H]3CN(S(C)(=O)=O)CCO[C@@H]3C2)c1 | 8.77

Row | SMILES | Percent Effect [%]
22 | CS(=O)(=O)N1CC[C@H]2C[C@@H](C(=O)N3CCOCC3)O[C@@H]2C1 | -3.77
23 | CS(=O)(=O)N[C@H]1COC[C@@H]2CN(Cc3ccco3)C[C@@H]21 | -1.39
24 | COC[C@@]12CC[C@@H](N3CCOCC3)C[C@H]1CCN(c1ncccc1F)C2 | 19.4
25 | O=C(O)[C@]12CCCN(Cc3cccs3)C[C@H]1CN(c1ncccn1)C2 | 22.2
26 | CC1=N[C@@]2(CC[C@@H]3CN(CC(=O)N(C)C)C[C@@H]32)C(=O)N1CC1CC1 | 23.1
27 | CN1CC2(CCN(C(=O)c3ccc(=O)n(C)c3)CC2)CC1=O | -38.8
28 | Cc1nccn1-c1ccc(NS(=O)(=O)c2cnn(C)c2)cn1 | 31.3
29 | CC(C)(C)c1cc(CN2C[C@H]3CC[C@@H]2CN(Cc2cscn2)C3)n[nH]1 | 11.5
30 | COc1ccc(C(=O)N2CCN(c3cc(CCN)nc(C)n3)CC2)cc1 | 50.4
31 | CS(=O)(=O)N1C[C@H](NC(=O)c2ccno2)[C@@H]2OCCC[C@@H]21 | 10
32 | Cn1nc2c(cc1=O)CN(CC(=O)Nc1nncs1)CC2 | 6.06
33 | COc1cccc(C2CC(=O)Nc3nc(N4CCOCC4)sc32)c1OC (stereo unspecified) | 111
34 | Cc1ccc(CN2CC[C@@H]3[C@@H](CO[C@H]3CN3CCN(C)CC3)C2)s1 | -11.1
35 | COc1ccc(NC(=O)CCC(C)C)c(N2CCN(C(C)=O)CC2)n1 | 11.6
36 | Cc1nc(CN2C(=O)CC[C@H]3[C@@H]2CCN3C(=O)c2ccsc2)cs1 | 16.5
37 | CCCn1nc2c(cc1=O)CN(c1ncnc3ccsc13)CC2 | 83.8
38 | CN(C(=O)c1cccnc1)C1CCCN(CCc2ccccc2)C1 (stereo unspecified) | -1.64
39 | CN(C)C(=O)N1C[C@@H]2CC[C@H](C1)N(C(=O)c1c(Cl)cccc1Cl)C2 | 8.06
40 | COCCN1C[C@@H]2CCCO[C@@H]2[C@H](NC(=O)c2cnccn2)C1 | 11.3
41 | O=C(c1nc2c(s1)CCCN2CC1CC1)N1CCOCC1 | 94
42 | CN(C)CCN1CCO[C@@H]2CN(C(=O)Cc3ccsc3)CC[C@@H]2C1 | 10

Row | SMILES | Percent Effect [%]
43 | CNC(=O)[C@@]12CCO[C@@H]1CCN(S(=O)(=O)c1ccc(C)cc1)C2 | -5
44 | COc1cccn(CC(=O)N2CCCC3(CCCO3)CC2)c1=O (stereo unspecified) | 101
45 | CCNC(=O)N1CC[C@H]2CC(=O)N(CC(N)=O)CC[C@H]2C1 | 11.1
46 | CNc1[nH]nc(N)c1C(=O)Nc1ccccc1 | -15
47 | Cc1ccc(C)c(CC(=O)Nc2cccc(C(=O)N(C)C)n2)c1 | 17.1
48 | Cc1noc(C)c1CN1CC[C@H]2OCC[C@@H](C(=O)N3CCCO3)[C@H]2C1 | 20
49 | CC1=C(C#N)C(=O)NC(=O)/C1=C\c1c(C)nn(-c2ccccc2)c1O | 43.3
50 | c1ccc2c(c1)N(CC1CCOC1)CC21CCN(c2cnccn2)CC1 (stereo unspecified) | 39.1
51 | Cc1ccc(C(=O)N2CCO[C@H]3[C@H](OCCN(C)C)CC[C@@H]32)cn1 | 9.72
52 | Cc1nnc([C@@H]2CC[C@@H]3[C@@H](CCN3C3CCOCC3)O2)o1 | 2.63
53 | CC(C)(C)n1ncc2c1NC(=O)CC2c1c(F)cccc1F (stereo unspecified) | 26
54 | COCCN(C)C(=O)c1nc2c(s1)CCCN2c1ncccn1 | 17.5
55 | Cc1cc(C(=O)N2C[C@@H]3COC[C@]3(CN(C)C)C2)sc1C | -39.3
56 | Cc1ncsc1CN1C[C@@H]2COC[C@]2(C(=O)NC2CC(F)(F)C2)C1 | 20
57 | Cn1nc2c(cc1=O)CN(Cc1nnc(-c3ccco3)o1)CC2 | 76.6
58 | CN(CCOc1ccccc1)C(=O)Nc1cccn(C)c1=O | 112
59 | CC(C)=CCN1CCN(C(=O)c2snnc2C)[C@H]2CS(=O)(=O)C[C@H]21 | 5
60 | Clc1cc(NCc2ccncc2)nc2[nH]ccc12 | 71.1
61 | O=C(Nc1cnn(Cc2ccc(F)cc2Cl)c1)C1CC1 | 15.9
